# Screening data: PubChem BioAssay, National Center for Advancing Translational Sciences (NCATS)
# DT40 TDP1 CPT: DT40-hTDP1 cell growth loss with CPT; AID 686979; Potency, µM (top dose mostly 46.2 µM), inactives show at the top dose activity change, negative = growth inhibition, hits mostly inhibitors; chicken DT40 Tdp1-/-;hTDP1 cells + 20 nM CPT, ATP luminescence, 48 h; 12% of 420,000 active; further: potency means the concentration at half of the fitted maximal effect; nearly all actives have a fitted effect of over 55% in size
#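 Cell growth measured by CellTiter-Glo luminescence after a minimum 48 h, 37 C compound exposure with 20 nM CPT in Tdp1-knockout DT40 cells stably expressing hTDP1, seeded 400/well; qHTS titration format.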
# IL-1B inflam inh: inhibitors of inflammasome signaling (IL-1 beta secretion); THP-1 LPS/ATP IL-1B secretion, AlphaLISA, 16 h; hits give low values; activity change, % at 57.5 µM; 4.7% of 360,000 active; in the data active means activity change below about -50%; inconclusive means mostly about -30% to -49%
#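 Secreted IL-1B measured by AlphaLISA bead assay after 16 h compound exposure of THP-1 cells; compounds (final up to 57.5 uM) added 1 h before LPS (250 ng/mL) and ATP (1.25 mM) stimulation; lower signal means less secretion.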
# DT40 TDP1 no CPT: qHTS for Inhibitors of human tyrosyl-DNA phosphodiesterase 1 (TDP1): qHTS in cells in absence of CPT | AID 686978, 2013 | 15% of 420,000 active | Potency, µM (series often up to 46.2 µM), for inactives: top-dose activity change, negative = growth inhibition, actives largely listed as inhibitors | DT40 Tdp1-/- hTDP1 cells, no CPT, ATP luminescence, 48 h; further: potency means the concentration at half of the fitted maximal effect; nearly all actives have a fitted effect of over 55% in size
#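 Seeded 400 DT40-hTDP1 cells/well (vehicle DMSO, no 20 nM CPT); pinned compounds; ≥48 hr at 37 °C; CellTiter-Glo luminescence as viability measure.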
# HT1080-NT tox: kills 2HG-producing HT-1080-NT fibrosarcoma cells. HT-1080-NT fibrosarcoma viability, CellTiter-Glo ATP luminescence, 48 h. Potency, µM (doses to about 46.1 µM), without a hit: at the top dose activity, negative = less viability, hits mostly cytotoxic. 1.6% of 360,000 active. AID 686970;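 further: NT is the 2HG producing partner of a matched IDH1 knockdown line; potency means the concentration at half of the fitted maximal effect; 0% = DMSO-treated cells and -100% = media-only wells without cells; nearly all actives have a fitted effect of over 55% in size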
#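 HT-1080-NT; 750 cells/well; 5% FBS RPMI; 48 h compound, 37 degrees C; CellTiter-Glo luminescence; curve fitting and curve-class assignment.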
# HT1080 IDH1KD tx: HT-1080 IDH1 knockdown cell toxicity (counter line); HT-1080 IDH1 knockdown viability, ATP luminescence, 48 h; Potency, µM (doses to about 46.1 µM), for inactives: at the highest dose activity, negative = toxicity, hits mostly cytotoxic; 2% of 360,000 active;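 further: potency means the concentration at half of the fitted maximal effect; 0% = DMSO wells and -100% = cell-free medium wells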
#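 Using the IDH1-knockdown HT-1080 line run in the same batch and compound series as the NT line, viability after 48 h at 37 °C was determined by CellTiter-Glo luminescence and expressed as % activity.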
# ELG1 repair inh: blocks ELG1-dependent DNA repair in HEK293T cells. 2.3% of 330,000 active. HEK293T ELG1-luciferase reporter, luminescence, 16 h; DNA damage induced by 5-fluorouridine. Potency, µM (titrated, usually from 46.1 µM), inactives show at the top dose activity change, negative = inhibition, most hits filed as inhibitors; further: potency means the concentration at half of the fitted maximal effect; nearly all actives have a fitted effect of over 55% in size
#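 HEK293T cells expressing luciferase-tagged ELG1 (2,000/well) received 5-Fluorouridine plus compound or DMSO for 16 hr at 37 °C. Luciferase was read by ONE-Glo luminescence after 30 min at room temperature.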
# * hit, by the source's call; ? = inconclusive; . = no result shown; ! = a repeat was not active; [ ] = dose if it differs, or a comment. Rows were chosen to be rich in hits. Some 19% of all compounds tested hit in one or more screens of this group. Unless noted, the call rests on the fitted dose curve; in most records, active means well fitted curve in the direction sought with a large enough effect; inconclusive means small, poorly fitted or top-dose-only effect, or another doubt; inactive means no such curve, though single readings can be large; an effect the other way counts as inactive or inconclusive. Unless noted, on the % scale 0 is the no-effect control and ±100 the full control effect.
SMILES,DT40 TDP1 CPT,IL-1B inflam inh,DT40 TDP1 no CPT,HT1080-NT tox,HT1080 IDH1KD tx,ELG1 repair inh
O=C(C1CC1)N1CCc2cc(Br)cc(S(=O)(=O)Nc3ccc(C(F)(F)F)cc3)c21,18.4µM*,.,16.4µM*,.,.,.
CC(=O)c1ccn(S(=O)(=O)c2ccc(Cl)cc2)c1,-10.6%,-10.7,-13.9%,-3.8%,-0.3%,23.9%
O/N=C(\c1ccc(Cl)cc1)c1cc2ccccc2o1,18.4µM*,-12.0,18.4µM*,-29.1%,?,-6.7%
CC(C)C[C@H](NC(=O)[C@H](CCC(N)=O)NC(=O)[C@H](CCCCN)NC(=O)[C@H](CCC(N)=O)NC(=O)[C@@H](N)CCC(=O)O)C(=O)N[C@@H](CCC(N)=O)C(=O)O,-1.4%[4.12 µM],.,7.5%[4.12 µM],.,.,.
O=C(CSc1nnc(SCc2cccc3ccccc23)s1)N/N=C/c1c[nH]c2ccccc12,?,30.6,16.4µM*,-18.6%,?,?
CCOC(=O)C1(C)C=C(Nc2cccc(C(=O)O)c2)C(=O)N1c1cccc(C(=O)O)c1 (stereo not given),5.4%,.,5.3%,.,.,.
CSc1ccc(CCNC(=O)CCCn2nc(C)c3sc4ccccc4c3c2=O)cc1,14.6µM*,.,?,.,.,.
NC(=O)c1ccsc1NC(=O)COC(=O)c1c(F)cccc1Cl,?,9.1,8.2µM*,-3.1%[9.24 µM],-9.9%,?
CC(NC(=O)CN1CCN(c2cccc(Cl)c2)CC1)c1ccccc1 (stereo not given),?,0.0,-25.5%,-3.0%,-1.3%,-7.9%
CN(CCO)S(=O)(=O)c1ccc2c(c1)C(=NO)c1cc(S(=O)(=O)N(C)CCO)ccc1-2,-21.6%,-25.4,11.6µM*,-12.9%,-23.2%,-19.1%
CCOC(=O)C1CCCN(C(=O)c2cc(-c3ccco3)nc3ccccc23)C1 (stereo not given),-10.2%,3.5,-1.0%,-0.8%,8.1%,7.4%
O=C(NCCNC(=O)c1ccccn1)c1ccc(-c2ccccc2)cc1,-7.6%,-1.5,20.6µM*,-17.0%,-8.7%,-0.7%
CSc1nc2ccc(NS(=O)(=O)c3ccc4c(c3)OCCO4)cc2s1,?,33.8,23.1µM*,-2.8%,-10.0%,?
COc1ccc(CNC(=O)CCn2c(=O)c3cccn3c3ccc(F)cc32)cc1,?,0.0,?,?,5.7%,-10.7%
CCCCN(CC)CCCNC(=O)c1cn(CC)c2ccc(S(=O)(=O)N3CCOCC3)cc2c1=O,-7.0%,.,-4.9%,.,.,.
Cc1nn(Cc2ccccc2Cl)c(C)c1C(=O)NCCN1C(=O)S/C(=C\c2ccccc2)C1=O,?,-16.8,-29.4%,?,-19.2%,-21.7%
COc1ccc(C(=O)NCC(c2ccco2)N2CCOCC2)cc1 (stereo not given),-6.3%,16.6,-23.0%,2.6%,-3.3%,.
O=C1C2CC=CCC2C(=O)N1c1ccc(N2CCN(c3ccccn3)CC2)c([N+](=O)[O-])c1 (stereo not given),?,5.9,16.4µM*,?,2.4%,?
Cc1csc(=O)n1CC(=O)OCC(=O)Nc1cc(Cl)ccc1[N+](=O)[O-],-3.1%,-5.7,-24.6%,0.0%,1.5%,-1.2%
N/C(=N/O)c1ccccc1N1CCC(Cc2ccccc2)CC1,?,34.6,14.6µM*,-11.0%,-11.5%,14.6µM*
O=C(CN1C2CCCC1CC(NC(=O)c1ccco1)C2)Nc1ccccc1C(F)(F)F (stereo not given),23.1µM*,-24.6,23.1µM*,10.2%,7.0%,?
CN(C)S(=O)(=O)c1ccc2oc(SCC(N)=O)nc2c1,-18.8%,3.2,0.2%,-7.0%,1.5%,3.1%
Cc1nn2c(=O)cc(COC(=O)c3cccs3)nc2s1,?,.,-0.6%,.,.,.
CCOc1ccc2[nH]c3c(NCCOC)ncnc3c2c1,?,0.9,-24.3%,0.5%,-1.1%,?
COc1ccc(/C=C2\SC(=S)N(CCCC(=O)N3CCOCC3)C2=O)cc1OC,2.4%,6.6,?,-0.8%,-7.1%,?
SMILES,DT40 TDP1 CPT,IL-1B inflam inh,DT40 TDP1 no CPT,HT1080-NT tox,HT1080 IDH1KD tx,ELG1 repair inh
CC(=O)c1ccc(NC(=O)c2sc(-n3nc(C)c(Cc4ccc5c(c4)OCO5)c3C)nc2C)cc1,16.4µM*,.,16.4µM*,.,.,.
C=CCOc1ccc(/C=C/C(=O)OCC(=O)N(C)CC(=O)Nc2ccccc2Cl)cc1,-24.6%,-22.6,?,0.5%,1.3%,3.4%
CCOc1ccc(-n2c(=O)c3c(C)c(C)sc3n(CC(=O)N3CCC(C)CC3)c2=O)cc1,?,.,20.6µM*,.,.,.
COc1cccc(CNc2ccc3[nH]c(=O)[nH]c3c2)c1OCc1ccccc1F,?,-22.7,-27.4%,-5.4%,-3.1%,9.2µM*
O=c1c2sc3ccccc3c2n(Cc2ccc(F)cc2)c(=O)n1Cc1ccccc1,-9.2%,.,-3.0%,.,.,.
COc1ccc(CCN(C)C(=O)CN2C(=O)NC3(CCCc4ccccc43)C2=O)cc1OC (stereo not given),1.1%,-10.3,-9.8%,-2.0%,-1.1%,10.8%
CCOc1ccccc1NC(=O)c1c(NC(=O)Cc2ccc(OC)cc2)sc2c1CCC2,8.2µM*,.,5.8µM*,.,.,.
O=C1S/C(=C\c2ccc(N3CCOCC3)o2)C(=O)N1Cc1c(F)cccc1Cl,7.31µM*,20.3,?,?,3.55µM*,1.0%
S=c1nc2ccccc2c2nc(-c3ccccc3Br)[nH]n12,2.06µM*,17.0,1.03µM*,-12.0%,-4.6%,-7.5%
Cc1cccnc1NC(=O)CN1C(=O)NC(C)(c2ccc3ccccc3c2)C1=O (stereo not given),-21.4%,-3.9,-19.3%,-19.6%,-4.5%,?
CCN(CC)S(=O)(=O)c1ccc(N2CCOCC2)c(NC(=O)C2CC2)c1,7.5%,2.6,3.0%,10.5%,3.3%,13.2%
CNC[C@@H]1OCc2ccccc2-c2c(n(C)c3ccccc23)C(=O)N([C@H](C)CO)C[C@@H]1C,?,-18.4,18.4µM*,-20.7%,2.1%,.
NC(N)=N/N=C/c1cc([N+](=O)[O-])ccc1O,5.1%,0.0,1.8%,25.7%,8.3%,10.7%
CS(=O)(=O)N1CCc2cc(C(=O)N3CCN(c4ccccc4F)CC3)ccc21,?,-10.2,?,0.3%,-16.6%,12.0%
COc1cc(NC(=O)Cn2nc(C(F)(F)F)c(Br)c2C)cc([N+](=O)[O-])c1,14.6µM*,-15.3,20.6µM*,-13.7%,-9.1%,18.4µM*
COc1ccc(-c2nc(C(=O)NCC3CCCO3)cc3c2[nH]c2ccccc23)cc1 (stereo not given),2.06µM*,?,2.06µM*,-20.3%,-27.9%,?
CCOC(=O)c1c(NC(=O)C2c3ccccc3Oc3ccccc32)sc(C(=O)N(CC)CC)c1C,18.4µM*,-18.7,23.1µM*,-9.5%,-11.2%,?
COc1cc(CCNC2=CC(=O)c3ncccc3C2=O)ccc1O,4.61µM*,-70.7*,5.8µM*,?,14.6µM*,.
